We go through 45 compounds from publication PMC4552634, “A New Set of Chemical Starting Points with Plasmodium falciparum Transmission-Blocking Potential for Antimalarial Drug Discovery” (PLoS ONE, 2015).

Molecules are shown by their SMILES. Where two headings read alike, the source gives them in different places. The whole screen tested about 13,000 compounds, of which about 3,200 (25%) showed an effect of 50% or more. The list shows a part of the results.

In the assay the test system is P. falciparum stage V gametocytes. Also noted: BacTiter-Glo ATP luminescence viability of purified stage V gametocytes in 384-well plates, per cent inhibition versus DMSO. Particulars: 48 h, 5 µM, inhibitor.

The % Inhibition is the drop in the measured response relative to a control, in per cent. Turning to `CCCN(CCCN(CCCN(CCC)C(C)C)c1cc(C)nc(Nc2ccc(Cl)cc2)n1)C(C)C` [TCMDC-138003], the “% Inhibition” value is on record as 44.69%. `O=C(Nc1cccc(OC2CCN(Cc3ccccc3)CC2)c1)c1ccc([N+](=O)[O-])cc1` [TCMDC-139543]: the “% Inhibition” value was 0.689%. For the compound `CC(=O)Nc1ccc(OCCCN(Cc2ccccc2OC(F)(F)F)c2ccc(C(F)(F)F)c(C#N)c2)c(Cl)c1` [TCMDC-132789], the “% Inhibition” value was 32.58%.

In the case of `CCc1c(CCNCCCCCNCCc2ccc(OC)c(OC)c2CC)ccc(OC)c1OC` [TCMDC-132064], the “% Inhibition” value is recorded as 110.1%. In the case of `Cc1ccc(S(=O)(=O)N2CCN(C(=O)c3cc(-c4cccs4)[nH]n3)CC2)c(C)c1` [TCMDC-124700], the “% Inhibition” value is 26.64%. Same read-out and setting: in the case of `COc1ccc(C(=O)CCC(=O)N(Cc2ccc(-c3ccc(CNCCc4ccc(S(C)(=O)=O)cc4)cn3)cc2)C2CC3CCC2C3)cc1F` (stereo not drawn) [TCMDC-141515] it was -37.66%; in that of `COc1ccc2c(c1CNCCCCCCNCc1c(OC)ccc3c1CCCC3)CCCC2` [TCMDC-137817], 117.4%; in that of `C[C@H](NC(=O)[C@H](CCCCNC(=O)OC(C)(C)C)NC(=O)OC(C)(C)c1ccc(-c2ccccc2)cc1)C(=O)OCc1ccccc1` [TCMDC-131396], 15.4%. With `CCn1ncc(Cl)c1CN(C)S(=O)(=O)c1ccc(Br)cc1` [TCMDC-124902], the “% Inhibition” value was 30.97%. Same read-out and setting: in the case of `Cc1ccc2nc(C)cc(N/N=C/c3ccc([N+](=O)[O-])o3)c2c1` [TCMDC-142035] it was 56.06%. Consider `CN(C)CCN(C)Cc1ccc(-c2ccc3c(Nc4ccc(Oc5ccccn5)cc4)ccnc3c2)o1` [TCMDC-138426], for which the “% Inhibition” value came to 89.24%. Regarding `Cc1noc(C)c1-c1cccc(CNCc2ccc(-c3ccc(-c4nc5cc(F)ccc5[nH]4)s3)cc2)c1.O=C(O)C(F)(F)F` [TCMDC-133054], the “% Inhibition” value is given as 12.51%. As for `COc1cc(F)c2ncc(Cl)c([C@H](O)CN3CCC(NCc4ccc5c(n4)NC(=O)CO5)CC3)c2c1` [TCMDC-135487], the “% Inhibition” value was 8.334%. On to `O=C(Nc1cccc(-c2cccc(-c3nc4ccccc4[nH]3)c2)c1)NC1CC1c1ccccc1` (stereo not drawn) [TCMDC-133256], for which the “% Inhibition” value (% Inhibition) is recorded as 3.053%. Regarding `O=C(Nc1cccc(CN2CCN(Cc3ccc(O)cc3)CC2)c1)c1ccc(-c2ccccc2)cc1` [TCMDC-141886], the “% Inhibition” value is on record as 12.46%. The same measure, in the same setting: under `O=C(/C=C/c1ccc(F)c(Br)c1)NCCCCCN1CCC(c2c[nH]c3ccccc23)CC1` [TCMDC-139235] stands -23.07%. `CN1CCN(CCCN(Cc2cccc(-c3ccc(CNCc4ccc5c(c4)OCO5)cc3)c2)C(=O)CCC2CCCC2)CC1` [TCMDC-140557]: the “% Inhibition” value is 65.31%. On the same count and under the same terms, under `OCCN1CCN(Cc2ccc(-c3cccc(-c4nc5ccccc5[nH]4)c3)cc2)CC1` [TCMDC-132540] stands 6.462%; under `CS(=O)(=O)c1ccc(CNCc2ccc(-c3cccc(-c4nc5ccc(C(F)(F)F)cc5[nH]4)c3)cc2)cc1` [TCMDC-132897], 17.9%; under `CCCCN1CCCC[C@H]1[C@@H](O)c1ccnc2ccc(OCC)cc12` [TCMDC-132037], -41.99%. The same measure, in the same setting: in the case of `O=C(NCc1ccccc1)OC1CNCCC1c1ccc(C(O)Cc2ccccc2)cc1` (stereo not drawn) [TCMDC-141020] it was 26.78%; in that of `CN=C(N)c1ccc(NC(=O)c2ccc(C(=O)Nc3ccc(C(N)=NC)cc3)cc2)cc1` [TCMDC-137214], -8.132%. Regarding `CN(C(=O)c1snnc1-c1ccccc1)C1CCN(CCCCCNC(=O)/C=C/c2ccc(Cl)c(Cl)c2)CC1` [TCMDC-139993], the “% Inhibition” value came to -14.58%. Same read-out and setting: in the case of `O=C(Nc1ccc(Cl)c(Cl)c1)N1CCc2cc3nccc(N4CCN5CCC[C@H]5C4)c3cc21` [TCMDC-140055] it was 49.62%. `COc1ccc(CCNCC(O)COc2nccc3c(S(=O)(=O)N4CCCNCC4)cccc23)cc1OC` (stereo not drawn) [TCMDC-132101]: the “% Inhibition” value worked out at 25.52%.

For `CN1CCN(CCCN(Cc2cccc(-c3ccc(CNCCc4ccccc4)cc3)c2)C(=O)Nc2ccccc2)CC1` [TCMDC-140595], the “% Inhibition” value is recorded as 97.36%. Still for that read-out and setting: under `CC(C)(C)NCCN(Cc1ccc(-c2ccc(C(F)(F)F)cc2)cc1)C(=O)Cn1c(CCc2cccc(F)c2F)nc(=O)c2ccccc21` [TCMDC-141080] stands 105.1%; under `COc1ccc(Nc2nc(NN=Cc3cc(Cl)ccc3O)nc(Nc3ccccc3)n2)cc1` [TCMDC-124115], 59.23%; under `CCOc1cc(C(=O)NCc2ccc(Cl)c(Cl)c2)ccc1-c1nc2ccc(Cl)cc2[nH]1` [TCMDC-140903], 96.39%. Same read-out and setting: under `Cc1ccc2nc(-c3ccc(C(=O)NC4CCN(Cc5ccccc5)CC4)s3)[nH]c2c1` [TCMDC-140399] stands -1.012%.

`c1cc(CN2CCCCC2)cc(-c2ccc(-c3nc4ccccc4[nH]3)cc2)c1` [TCMDC-133890]: the “% Inhibition” value is -8.246%.

As to `Cc1c[nH]c2ccc(/C=C/C(=O)NC3CCC(CCN4CCc5ccc(C#N)cc5CC4)CC3)cc12` (stereo not drawn) [TCMDC-139669], the “% Inhibition” value is 1.674%.

Consider `COc1ccc(Cn2c(Nc3cccc(C(F)(F)F)c3)nc3cc(C(=O)NC(C)C)cnc32)cc1Cl` [TCMDC-138556], for which the “% Inhibition” value is 8.056%. Same read-out and setting: in the case of `Cc1cc(NC(=O)c2cccs2)ccc1OC1CCN(Cc2ccc(C#N)cc2)CC1` [TCMDC-133954] it was 61.72%. Take `CCCNCc1ccc(-c2ccc(CN(CCOC)C(=O)[C@H]3CCCO3)cc2)nc1` [TCMDC-141530]: the “% Inhibition” value was determined as 80.98%. Same read-out and setting: in the case of `CCCNc1ccc2nccc(CCN3CCC(NCc4ccc5c(n4)NC(=O)CS5)CC3)c2n1` [TCMDC-141591] it was 39.25%. Same read-out and setting: under `CC(=O)Nc1ccc(NC(=O)c2cc(-c3cc(Cl)ccc3O)n[nH]2)cc1` [TCMDC-125476] stands 83.42%; under `COc1ccc(CN2CCCN(Cc3ccc(C(=O)Nc4ccc(Cl)cc4)cc3)CC2)cc1` [TCMDC-136409], 0.3374%.

Regarding `CC(=O)c1ccc(Nc2c(C(N)=O)cnc3cc(-c4c(C)noc4C)ccc23)cc1` [TCMDC-136058], the “% Inhibition” value is recorded as -8.163%. On the same count and under the same terms, under `CO/C(=C\C=C\c1cc2cc(Cl)c(Cl)cc2[nH]1)C(=O)NCCCN1CCN(c2cccc(OCC(=O)Nc3ccccc3)c2)CC1` [TCMDC-139822] stands -45.25%.

As for `CN(C)CCCNCCS(=O)(=O)c1cccc(Nc2ccc(-c3cccc(N(C)C)c3)cn2)c1` [TCMDC-134369], the “% Inhibition” value is on record as 11.18%. Take `Cc1ccc(Nc2ccnc3ccc(C(F)(F)F)cc23)cc1O` [TCMDC-138307]: the “% Inhibition” value is -31.91%. Still for that read-out and setting: under `Cc1c(C)n(Cc2ccccc2)c2ncnc(OC3CCN(CC(=O)NCC4CC4)CC3)c12` [TCMDC-125326] stands -12.47%. Consider `COc1ccc(F)cc1-c1ccc(C(=O)N2CCCN(c3ccc(C#N)cn3)CC2)cc1` [TCMDC-133385], for which the “% Inhibition” value stood at 2.781%.

For `O=C1C[C@@H]([S+]([O-])Cc2nccs2)N1CCOCCCCCCc1ccc(Cl)cc1` (stereo partly drawn) [TCMDC-139269], the “% Inhibition” value is 27.24%.
